Records with an inconclusive call do not appear. Activity calls are given as the source filed them. Calls follow the shape of the dose curve; as a rule, active = well fitted inhibition curve with a large enough effect; inconclusive = small, poorly fitted or top-dose-only effect; inactive = flat fitted curve, though single readings scatter.
Key:
CRL-7250 = normal cell line; assay: Cytotoxic Profiling of Annotated Libraries Using Quantitative High-Throughput Screening (AID 1296008); details: Five cell lines viability, CellTiter-Glo ATP luminescence, 48-72 h; max response: hits give low values; as to max response: % is scaled to controls: 0 for no effect and ±100 for the full control effect
Procedure, shortened: (§1)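 Cytotoxicity was measured as CellTiter-Glo ATP luminescence, read after 10 min at room temperature. Compound treatment of the cells lasted 48 or 72 hr at 37 degrees Celsius in a qHTS format.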

HaCat [1] = assay: as above; details: Five cell lines viability, CellTiter-Glo ATP luminescence, 48-72 h; max response: hits give low values
Procedure, shortened: as §1

KB-3-1 = assay: as above; details: Five cell lines viability, CellTiter-Glo ATP luminescence, 48-72 h; max response: hits give low values
Procedure, shortened: as §1

NIH3T3 = assay: as above; details: Five cell lines viability, CellTiter-Glo ATP luminescence, 48-72 h; max response: hits give low values
Procedure, shortened: as §1

HACAT [2] = assay: qHTS assay to identify novel small-molecules to repurpose for Merkel cell carcinoma treatment (AID 1296009); details: MCC and control cell lines, CellTiter-Glo viability, 72 h; at 44.8 µM (top of the series) unless noted
Procedure, shortened: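 Cell viability, measured as CellTiter-Glo luminescence, was normalized between DMSO and no-cell wells. The cells had been exposed to 8- or 11-point compound dilutions for 72 hr at 37 degree celsius.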

Measured: max response
Also: nearly all actives have a fitted effect of over 60% in size.

O=C(NCC1CCN(Cc2cccc(Cl)c2)CC1)[C@@H]1CCCN(c2ncnc3c2nc2n3CCCC2)C1
inactive: CRL-7250 4.3% | HaCat [1] | KB-3-1 -6.02% | NIH3T3 | HACAT [2]

C1=Cc2ccccc2C(=C2CCN(CCCCc3nn[nH]n3)CC2)c2ccccc21
inactive: CRL-7250 | HaCat [1] | KB-3-1 -8.87% | NIH3T3 | HACAT [2]

Cc1cc(F)ccc1-c1nc(NCCN=C(N)NC#N)nc2c1ccc(=O)n2-c1c(F)cccc1F
inactive: CRL-7250 1.44% | HaCat [1] 4.96% | KB-3-1 0.209% | NIH3T3 4.3%

CC(=O)c1c(C)cc2cccc(O)c2c1O[C@@H]1O[C@H](CO)[C@@H](O)[C@H](O)[C@H]1O
inactive: CRL-7250 -1.95% | HaCat [1] | KB-3-1 | NIH3T3 -3.48% | HACAT [2]

COc1cc(OC)c2c(=O)[nH]c(-c3cc(C)c(OCCO)c(C)c3)nc2c1
inactive: CRL-7250 -10.3% | HaCat [1] 1.79% | KB-3-1 | NIH3T3 -22%

C=C1C(=O)O[C@@H]2[C@H]1CC[C@H](C)[C@]1(CCC(=O)O1)C2(C)O (some centres not stated)
inactive: CRL-7250 -3% | HaCat [1] | KB-3-1 | NIH3T3 -19.6% | HACAT [2]

C=CCC1=C[C@]2(OC)[C@H](C)[C@@H](c3ccc4c(c3)OCO4)O[C@]2(OC)CC1=O
inactive: CRL-7250 -2.76% | HaCat [1] -12.1% | KB-3-1 -2.11% | NIH3T3 1.18%

CCCC(=O)C1(c2ccccc2)CCN(C(=O)[C@@H](Cc2ccc(OC)cc2)NC(=O)[C@@H](N)Cc2cncn2C)CC1
inactive: CRL-7250 3.05% | HaCat [1] | KB-3-1 -9.44% | NIH3T3 -0.497% | HACAT [2]

— PubChem BioAssay (NCATS)
